Structures are written as SMILES. Among all 190,000 compounds or so, about 930 (0.49%) were called active.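 How the source made its calls: active means z-score of insulin promoter reporter brightness in nuclei below -3 at 5 µM, with at least 500 cells counted; inconclusive means wells with under 500 cells, flagged as toxic or sparse; inactive means the rest.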 The list shows a part of the results. Measured potencies and affinities stand elsewhere.

This experiment in a line: insulin promoter down-regulators in MIN6 cells, imaging, high-content screening, mouse beta cells (AID 1628). The following applies: MIN6 insulin promoter GFP reporter, at 5 µM, stronger effect = lower value.
Consider `CC(C)c1ccc(/C=N/NC(=O)c2cccc(Cl)c2)cc1`, for which the z-score is -3.75 (active). As for `COc1ccc(N(C(=O)Cc2cccs2)C2C=CS(=O)(=O)C2)cc1` (stereo unspecified), the z-score is 3.14 (inactive). As for `NC(=NCc1ccc2c(c1)OCO2)NC(=O)c1ccccc1`, the figure is -3.43 (active). As for `COc1ccccc1C(=O)NNC(=O)C(=O)NC(C)(C)C`, the figure is 3.28 (inactive); as for `CSc1ccc(NC(=O)Nc2cccn(Cc3ccccc3)c2=O)cc1`, -5.72 (active). Then `Cc1cc(C)c2nc(NNC(=O)c3cc(-c4cccs4)nc4ccccc34)sc2c1`, with 3.73 (inactive). With `COCCN1CN(S(=O)(=O)c2ccccc2)c2nc3ccccc3nc21`, the z-score was 3.14 (inactive).

As to `C=CCN1C(=O)/C(=C\c2ccc(OC(=O)c3ccco3)c(OC)c2)SC1=S`, the z-score was 1.03 (inactive).

As to `Cc1n[nH]c(C)c1N1C(=O)c2cccc3c(N4CCCCCC4)ccc(c23)C1=O`, the z-score is 8.27 (inactive). As for `C=CCN1C(=O)C(O)(CC(=O)c2ccc(OC)cc2OC)c2cc(Br)ccc21` (stereo unspecified), the figure is -4.05 (active). As for `N#C/C(=C\C1=C(N2CCOCC2)C(=C\c2ccc(Cl)cc2)/CC1)C(=O)Nc1ccccc1F`, the figure is 3.27 (inactive); as for `CC(=O)C1=C(C)Nc2ncnn2C1c1ccc(Cl)cc1Cl` (stereo unspecified), 3.45 (inactive); as for `CCOc1cc(NC(=O)c2ccco2)c(OCC)cc1NC(=O)c1cc(OC)c(OC)c(OC)c1`, -3.03 (active).

Regarding `CCCN1CCc2c(sc(NC(=S)NC(=O)c3ccccc3)c2C#N)C1`, the z-score was 5.2 (inactive). With `CN1CCN(C2=CC3=CC(=C(C#N)C#N)CCC3CC2)CC1` (stereo unspecified), the z-score was 10.9 (inactive). Then `CC1Cn2c(nnc2C23CC4CC(CC(C4)C2)C3)S1` (stereo unspecified), with -3.06 (active); and `Cc1[nH]c2ccccc2c1C(=O)CN1CCCCC1C` (stereo unspecified), with -1.61 (inactive).

Consider `Cc1ccc2nc(SCC(=O)Nc3ccc(C)c([N+](=O)[O-])c3)[nH]c2c1`, for which the z-score was -4.5 (active).

Regarding `Nc1cc(S(=O)(=O)Nc2ccccc2Cl)ccc1N1CCOCC1`, the z-score was 2.18 (inactive). Then `Cc1c(C(=O)O)cccc1-c1ccc(/C=C2/NC(=O)N(c3ccccc3)C2=O)o1`, with 3.88 (inactive); and `CCOc1ccccc1NC(=O)C1CCN(S(=O)(=O)c2ccc(OC)c(OC)c2)CC1`, with 0.9 (inactive); and `CO/N=C/c1ccc(N2CCN(C(=O)c3ccc(F)cc3)CC2)c([N+](=O)[O-])c1`, with -5.66 (active). With `Cc1ccc(NS(=O)(=O)c2ccc(CCC(=O)O)cc2)cc1`, the z-score is 1.37 (inactive).

Consider `Cc1ccc(-n2c3c(c(=O)[nH]c2=O)C(C(F)(F)F)(C(F)(F)F)NC(=O)N3)cc1`, for which the z-score is 3.01 (inactive). For the molecule `Clc1cccc(-c2cc3nc4c(c(N5CCNCC5)n3n2)CCCC4)c1`, the z-score was -0.83 (inactive).

Turning to `CN(C)c1ccc(/C=C/C(O)=C2/C(=O)N(C)C3(C)CC2c2ccccc2O3)cc1` (stereo unspecified), the z-score is 3.04 (inactive). For `O=c1cc2oc3cc(O)c(O)cc3c(-c3ccccc3O)c-2cc1O`, the z-score was 15.3 (inactive). Then `Cc1ccc(/C=[N+](\[O-])c2ccc(N(C)C)cc2)c2nsnc12`, with 4.9 (inactive); and `CC(=O)N1CCOCCOCCN(C(C)=O)CCOCC1`, with 2.13 (inactive); and `COC(=O)c1[nH]c2ccc(C)cc2c1NC(=O)CCN1CCN(Cc2ccc3c(c2)OCO3)CC1`, with -3.87 (active). Then `NCCc1nnc(SCc2ccccc2F)o1`, with 1.04 (inactive); and `Cn1c(C(=O)N2CCC(C(=O)N3CCN(Cc4ccc5c(c4)OCO5)CC3)CC2)cc2sccc21`, with 4.67 (inactive).

For `CC(=O)Nc1ccc(N=Cc2c(O)c(C(=O)Nc3ccccc3)cc3ccccc23)cc1`, the z-score was 3.59 (inactive).

Consider `CC1(C)Cc2c(c(-c3ccccc3)[nH]c(=O)c2C#N)CO1`, for which the z-score is 3.41 (inactive). On to `Cc1cccc2cc3c(N)c(C(=O)N4CCCc5ccccc54)sc3nc12`, for which the z-score was 6.25 (inactive). As for `CCCN1C(=O)/C(=C/c2c(N3CCNC(=O)C3CC(=O)OC)nc3c(C)cccn3c2=O)SC1=S` (stereo unspecified), the figure is 6.46 (inactive); as for `CCc1ccc2[nH]c(=O)c(CN(Cc3ccc4c(c3)OCO4)Cc3nnnn3C3CCCC3)cc2c1`, -5.41 (active); as for `CCCOC(=O)C1=C(C)NC2=C(C(=O)CCC2)C1c1cccc(OC)c1OC` (stereo unspecified), -0.62 (inactive). Regarding `CC(C)CNC(=O)CSc1nnc(-c2cccc(S(=O)(=O)N3CCCCC3)c2)o1`, the z-score is 4.75 (inactive). Take `Cc1cc(N2CCOCC2)nc2ccc(NC(=S)N3CCCCC3C)cc12` (stereo unspecified): the z-score is 1.7 (inactive). Then `O=C(/C=C/c1ccccc1)NCC(=O)N/N=C/c1ccccc1[N+](=O)[O-]`, with 3.03 (inactive); and `CCOC(=O)CSC1=C(C#N)C(c2ccc(C)s2)CC(=O)N1` (stereo unspecified), with -3.15 (active); and `COc1ccccc1NC(=O)C1=C(C)NC(SCC(=O)c2ccc(C)cc2)=C(C#N)C1c1ccco1` (stereo unspecified), with 3.29 (inactive).

For `COCCn1cc(C(=O)NCc2ccco2)c2c3ccccc3n(C)c2c1=O`, the z-score is 2.09 (inactive). Consider `CCCN1C(=O)/C(=C/c2c(NCCCOCC)nc3c(C)cccn3c2=O)SC1=S`, for which the z-score is 5.71 (inactive). For `CCC(C)NS(=O)(=O)c1ccc(NC(=O)Cc2ccc(OC)cc2)cc1` (stereo unspecified), the z-score is -3.19 (active).

Take `NC(=O)c1sc2nccc(Nc3ccccc3)c2c1N`: the z-score was -3.42 (active). As for `O=C(Nn1c(-c2ccccc2)nc2ccccc2c1=O)c1ccco1`, the figure is -0.06 (inactive); as for `CN(C)c1ccc(/C=C2\SC(=O)N(CCc3nnc(N)s3)C2=O)cc1`, 3.27 (inactive). As for `COC(=O)c1ccc(COc2ccc3c(C)c(C)c(=O)oc3c2)o1`, the figure is 3.49 (inactive); as for `O=C(OCC(=O)N1CCN(c2ccccc2)CC1)c1cccc(Cl)c1`, 1.29 (inactive). As for `COc1ccc(-n2c(C)cc(C(=O)CSc3nn4c(=O)c(C(C)(C)C)nnc4s3)c2C)cc1`, the figure is -4.21 (active). As to `Cc1cc(Cl)cc(C)c1OCCCCn1ccnc1`, the z-score is -4.53 (active). As for `CC(C)(C)NC(=O)c1nn(Cc2ccccc2)c(=O)c2ccccc12`, the figure is 1.76 (inactive); as for `NC(=S)n1[nH]c(-c2ccc([N+](=O)[O-])cc2)c(N=Nc2ccc(Cl)cc2)c1=O`, -5.03 (active); as for `CN(C)c1ccc(/C=C/c2ccc3ccccc3n2)cc1`, 7.29 (inactive).

Consider `O=C(COC(=O)c1ccco1)NCC1CCCO1` (stereo unspecified), for which the z-score was 3.04 (inactive). Consider `COc1ccc(CC(=O)NNC(=S)Nc2ccccc2)cc1Cl`, for which the z-score was 2.56 (inactive).

With `CCCNc1c(F)c(F)c2c(C)c3ccccc3nc2c1F`, the z-score is 5.94 (inactive).

As to `Cc1ccc(C(OCC(O)CNC(C)c2ccccc2)c2ccccc2)cc1` (stereo unspecified), the z-score is -3.13 (active).

For `CCOc1cc2[nH]c(=O)n(CCC(=O)NCCc3ccc(OC)c(OC)c3)c(=O)c2cc1OCC`, the z-score was 1.44 (inactive). `COC(=O)c1ccc(NC(=O)Nc2ccc(F)cc2)cc1`: the z-score was -3.46 (active). Then `CCN(C(=O)COC(=O)c1cccnc1Nc1cccc(C(F)(F)F)c1)C1CCS(=O)(=O)C1` (stereo unspecified), with -4.37 (active); and `Cn1c(=O)n(C)c2cc(NC(=O)COc3ccc(Cl)cc3)ccc21`, with 3.02 (inactive). `N#C/C(=C\c1ccc(N2CCOCC2)o1)c1ccccc1`: the z-score is 4.39 (inactive). For `O=C(Nc1ccc(S(=O)(=O)N2CCCCC2)cc1)c1ccncc1`, the z-score was -3.68 (active). Then `COc1nc(OC)nc(N2CCC(C(=O)NCc3cccs3)CC2)n1`, with 3.48 (inactive); and `COC(=O)c1nc2ccccn2c1F`, with 2.02 (inactive); and `COc1cccc(S(=O)(=O)NCc2ccc(C(=O)Nc3ccc(Cl)c(Cl)c3)cc2)c1`, with 3.13 (inactive). Then `CCN(CCCCN1C(=O)c2ccccc2C1=O)c1ccc2c(c1)C(=O)N(C)C2=O`, with -3.55 (active); and `O=C(COc1ccccc1)N1CCN=C1c1ccccc1`, with 3.07 (inactive). Then `CC1CCCC(C)N1C(=O)CSc1nnc(-c2cccs2)o1` (stereo unspecified), with 3.46 (inactive). `COc1cccc(/C=N/NC(=O)c2oc3nc(-c4ccccc4)cc(-c4ccco4)c3c2N)c1`: the z-score is 3.3 (inactive). As for `COc1cc(-c2noc(C3CCCN(S(=O)(=O)c4cccc(Cl)c4)C3)n2)cc(OC)c1OC` (stereo unspecified), the figure is -3.23 (active); as for `CC(C)N1CC=C2C(C#N)=C(N)C(C#N)(C#N)[C@H](c3ccoc3)[C@H]2C1`, 9.66 (inactive).

Take `N#C/C(=C\c1ccc(N2CCOCC2)o1)c1nc2ccccc2[nH]1`: the z-score was 8.22 (inactive). In the case of `CCN(CC)C(=O)Oc1cc(=O)n(C)c2ccccc12`, the z-score was -3.24 (active). For the molecule `S=C(Nc1ccc(Nc2ccccc2)cc1)Nc1ccccn1`, the z-score was -3.32 (active). For `COc1ccc(CN(C(=O)c2ccc(-c3ccccc3)[nH]2)C(C(=O)NC(C)(C)C)c2ccncc2)cc1` (stereo unspecified), the z-score was 2.66 (inactive).

Take `O=C(NCc1cccs1)c1ccc(N2CCCCC2)nc1`: the z-score was 3.41 (inactive). For the molecule `Cc1nc2c(ccc3nc(NC(=O)C4CC4)sc32)s1`, the z-score was 2 (inactive).

On to `Cc1nc(NC(=O)COC(=O)CCS(=O)(=O)c2ccccc2Cl)c(Cl)cc1Cl`, for which the z-score was 4.24 (inactive). `Cc1ccc(C(C)C)c(OCc2nn(CC(=O)c3ccc(Cl)cc3)c3[n+]2CCCCC3)c1`: the z-score is -4.3 (active).

With `CC1CCN(C(=O)CNS(=O)(=O)c2ccc(Br)s2)CC1`, the z-score was 3.37 (inactive).

For the molecule `Cc1nccn1CCc1n[nH]c(=S)n1Cc1ccccc1`, the z-score was -4.01 (active). Consider `Oc1ccc(Cl)cc1C1=Nc2ccccc2N=C(c2ccco2)C1`, for which the z-score was 4.34 (inactive). As for `CCN(CC)c1ccc(/C=C(/C#N)C(=O)NC(C)C)o1`, the figure is 6.43 (inactive). As for `CCCSc1nc2sc3c(c2c(=O)[nH]1)CCN(Cc1ccccc1)C3`, the z-score was 7.3 (inactive). In the case of `Cn1cc(/C=C2\SC(=S)N(NC(=O)c3cccc(Cl)c3)C2=O)c2ccccc21`, the z-score was 7.3 (inactive). As for `CCC(C)(C)n1nnnc1C(c1ccccc1)N1CCN(C2CCCC2)CC1` (stereo unspecified), the figure is -4.27 (active); as for `CCSc1ccc(C(=O)Nc2ccc(Br)cn2)cc1[N+](=O)[O-]`, 1.11 (inactive). As for `CC(C)(C)NC(=O)CSc1n[nH]c(=O)n1-c1ccccc1`, the figure is 2.5 (inactive).

Consider `Cc1ccc(S(=O)(=O)CCC(=O)NCCN2C(=O)S/C(=C/c3ccc(F)cc3)C2=O)cc1`, for which the z-score was -5.68 (active). Take `CCCCSc1ncc(C(=O)OCC)c(N)n1`: the z-score was 2.51 (inactive). On to `C=CCc1ccccc1OCC(O)CN1CCN(CCN2C(=O)c3cccc4cccc(c34)C2=O)CC1` (stereo unspecified), for which the z-score is -5.75 (active). In the case of `Oc1c(C(c2ccccn2)N2CCCCC2)cc(Cl)c2cccnc12` (stereo unspecified), the z-score was -5.13 (active).
